In article doi:10.1101/2023.07.10.548322:

Target: alpha-synuclein (aSyn) WT (human, UniProt P37840 1-140)
Assay: RNA Bind-n-Seq
Details: ssRNA

Binding signal, 54.6 enrichment score:
GGAUGGUUGGUG, GGGCAGUGGAGG

Binding signal, 49.1 enrichment score:
AGGGUGGCGGUG, GUGGAUGGCGGG, GCGGGGUUAGGG, AGUGCGGGGGGG, GGCGGGCGGAGG, AGUGGGUGUGGA

Binding signal, 46.4 enrichment score:
GGCGGUUGUUGG, GUGUGGCGGAGG, UUGGGUGGAGGG

Binding signal, 43.8 enrichment score:
UGGGAGGGGAGU, GGUUGGGAGCGG, GUGUAGGUGGGG, GGGUGGGUUUGG, GGAGGUAGGGAG, GCGGGCAGGUGG, GGUGGUUUGUGG, GGAAUGGGGUGG, GUGGGGGGGGCA, GGGGAUGGUAGG, GCGGGGGGGCUG

Binding signal, 57.4 enrichment score:
GAGGAGGGUGGG, GAGGUGGAGGGU

Binding signal, 41.1 enrichment score:
AUGGGGUGGGCG, AGGGGAGCUGGG, GGAGGCAGUGGG, GGAGGUGGUGCG, CGUGGGGAGUGG, GUGGGUGUGGUA, GGUGGAUGAGGG, UGGGGGAUGGAG, GAGGGGCUGGCG, GGAGGAAGGGGA
